Among the data in PubChem BioAssay (NCI) are growth values, retold here.

Molecules are shown by their SMILES. This is part of a sample that, as a whole, favours compounds with a hit. Of some 83,000 tested, about 20% had one in any assay.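 Treatment: one concentration, 48 hours, 96-well format. Scoring: percent growth, with anything below 10 considered active.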 Values without a mark were called inactive. Active and inactive are the calls of the source.

One assay relates to U251 CNS. In words: NCI-60 one-dose screen, 48 h (100 = growth as untreated, 0 = no growth, -100 = all killed). The following applies: 10 µM unless noted.
For `O=C1c2ccccc2NC(c2cn(-c3ccccc3)nc2-c2cccs2)N1Cc1ccccc1` (stereo not drawn), the growth is 86.9%.
The same measure, in the same setting: to `COC(=O)[C@]12CC[C@@H](C)[C@H](C)[C@@H]1C1=CC[C@@H]3[C@@]4(C)C[C@@H](O)[C@H](O)[C@@](C)(CO)C4=CC[C@@]3(C)[C@]1(C)CC2` belongs -85.4% (active); to `Cn1c(=O)c2c(nc(Br)n2CC(=O)Nc2ccc(F)cc2)n(C)c1=O`, 100%.
Regarding `CCN(CC)CCCCCCNc1ccnc2cc(Cl)ccc12`, the growth is 85.3%.
Regarding `C#CCC(C)(O)/C=C/C1=C(C)CCCC1(C)C` (stereo not drawn), the growth was 86.1%.

A further assay relates to PC-3 prostate. The description is as above. The following applies: 10 µM unless noted.
Regarding `CC(C)(C)c1ccc(OCCCCCCCN2CCNCC2)cc1`, the growth is 28.1%.
On to `O=Cc1nc2ccccc2[nH]1`, for which the growth was 78.7%.
The same measure, in the same setting: the value for `C[C@]12CC[C@@H]3c4ccc(O)cc4CC[C@H]3[C@@H]1C[C@H](O)[C@@H]2O` was 92.4%.
For the molecule `Cn1c(=O)c2c(ncn2CCC(=O)Nc2ccc(F)cc2)n(C)c1=O`, the growth is 80.9%.
With `CN(C)CCCCC(C(=O)CBr)(c1ccccc1)c1ccccc1`, the growth is 51.6%.
Turning to `C[C@@H]1CCCCCCCCC[C@H](O)C(=O)C[C@@H](SC[C@@H](O)C(=O)O)C(=O)O1`, the growth is 83%.
Regarding `O=C(N/N=C/c1ccccc1SSc1ccccc1/C=N/NC(=O)c1ccccc1)c1ccccc1`, the growth was 40.2%.
Consider `CC/C=C\C[C@H]1CC=C2C(=O)C=C[C@@H]2CC=CCCCC(=O)O[C@@H](CCCCC)CC=C2C(=O)C=C[C@@H]2CC=CCCCC(=O)O[C@@H](CCCCC)CC=C2C(=O)C=C[C@@H]2CC=CCCCC(=O)O[C@@H](CCCCC)CC=C2C(=O)C=C[C@@H]2CC=CCCCC(=O)O1`, for which the growth is 13.5% [7.9 µM].
For the molecule `COc1ccc(NC(=S)N/N=C/c2ccccc2SSCCC(=O)OC[C@H]2O[C@H](O)[C@H](O)[C@@H](O)[C@@H]2O)cc1`, the growth is 59.9%.
Turning to `Fc1ccc(Nc2nnc(-c3ccc(Cl)cc3)o2)cc1`, the growth is 86.7%.
The same measure, in the same setting: to `COC(=O)[C@]12CC[C@@H](C)[C@H](C)[C@@H]1C1=CC[C@@H]3[C@@](C)(CC#N)C4=C(C[C@@]3(C)[C@]1(C)CC2)OC[C@]4(C)C=O` belongs 9.95% (active).
Turning to `COc1ccc(/C=C/C(=O)NCC(C)O)cc1` (stereo not drawn), the growth is 94.5%.
Still for that read-out and setting: the value for `COc1cnc2c(c1)C(=O)c1c-2n(CCCNC(C)C)c(=O)c2cc([N+](=O)[O-])ccc12` was -54.3% (active).
The same measure, in the same setting: to `Cn1cc(-c2csc(-c3cn(CCNC(=O)OC(C)(C)C)c4ccc(F)cc34)n2)c2cccnc21` belongs 25.9%; to `NCCn1cc(-c2nc(-c3c[nH]c4ncccc34)cs2)c2cc(F)ccc21`, 58.5%; to `Cc1cc(N2CCCCC2)nc(N(CCNc2ccnc3cc(Cl)ccc23)Cc2ccco2)n1`, 13.9%.
For `Fc1ccc(Nc2nc(Nc3ccc(-c4nc5ccccc5[nH]4)cc3)nc(N3CCCC3)n2)cc1`, the growth was 33.8%.
For `Brc1ccc2c(c1)c(-c1nc(-c3c[nH]c4ncccc34)cs1)cn2CCCN1CCCCC1`, the growth is 2.12% (active).
On the same count and under the same terms, to `O=C1CNCCN1` belongs 96.5%.
Turning to `COC(=O)[C@]12CC[C@@H](C)[C@H](C)[C@@H]1C1=CC[C@@H]3[C@@]4(C)CC(=O)[C@H](OC(=O)c5ccco5)[C@@]5(C)COC(=C45)C[C@@]3(C)[C@]1(C)CC2`, the growth was 17.3%.
For the molecule `NCCn1cc(-c2nc(-c3c[nH]c4ncccc34)cs2)c2cc(Br)ccc21`, the growth is 59.9%.
As to `Cc1cc(N2CCCCC2)nc(N(CCCNc2ccnc3cc(Cl)ccc23)Cc2ccco2)n1`, the growth was 2.61% (active).
Take `CCCCC[C@H]1CC=C2C(=O)C=C[C@@H]2CC=CCCCC(=O)O[C@@H](CCCCC)CC=C2C(=O)C=C[C@@H]2CC=CCCCC(=O)O[C@@H](CCCCC)CC=C2C(=O)C=C[C@@H]2CC=CCCCC(=O)O1`: the growth is -15.7% [8.75 µM] (active).
For `CCC(CC)C(=O)OC(C)COc1ccc(C(C)(C)C)cc1` (stereo not drawn), the growth was 73.2%.
For `CC/C(=N/NC(N)=O)c1ccccc1`, the growth was 102%.
The same measure, in the same setting: to `N#CC1=C(N)Oc2c(sc3c(F)cccc23)C1c1ccc(Cl)cc1` (stereo not drawn) belongs 8.41% (active).
On the same count and under the same terms, to `CCCCC[C@H]1C/C=C2/C(=O)C(Cl)=C[C@@H]2C/C=C\CCCC(=O)O[C@@H](CCCCC)C/C=C2/C(=O)C(Cl)=C[C@@H]2C/C=C\CCCC(=O)O1` belongs -37.7% (active); to `c1ccc(-c2nc(Nc3ccc(-c4nc5ccccc5[nH]4)cc3)nc(N3CCOCC3)n2)cc1`, -35.5% (active).
